Measured values reported in PubChem BioAssay (NCI).
The panel holds about 83,000 compounds, 20% with a hit somewhere; the sample as a whole holds those more often.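 Assay: single dose, 48 h. Readout: percent growth (0 = no net growth; negative = cell death). Active: <10.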 A number with no mark means an inactive call. The source made the active and inactive calls.

Assays:
Experiment in all cases: NCI-60 one-dose screen, 48 h (100 = growth as untreated, 0 = no growth, -100 = all killed)
SK-MEL-2 melanoma = details: 10 µM unless noted
EKVX NSCLC = details: 10 µM unless noted
SN12C renal = details: 10 µM unless noted
UO-31 renal = details: 10 µM unless noted
TK-10 renal = details: 10 µM unless noted
ACHN renal = details: 10 µM unless noted
CAKI-1 renal = details: 10 µM
CCRF-CEM leukemia = details: 10 µM unless noted
MOLT-4 leukemia = details: 10 µM unless noted
SR leukemia = details: 10 µM unless noted
RPMI-8226 leukemia = details: 10 µM unless noted
OVCAR-8 ovarian = details: 10 µM unless noted
OVCAR-5 ovarian = details: 10 µM unless noted
OVCAR-4 ovarian = details: 10 µM unless noted
SK-OV-3 ovarian = details: 10 µM unless noted
OVCAR-3 ovarian = details: 10 µM unless noted
HS 578T breast = details: 10 µM unless noted
NCI/ADR-RES ovarian = details: 10 µM unless noted
IGROV1 ovarian = details: 10 µM unless noted
A498 renal = details: 10 µM unless noted

SMILES	growth (SK-MEL-2 melanoma)	growth (EKVX NSCLC)	growth (SN12C renal)	growth (UO-31 renal)	growth (TK-10 renal)	growth (ACHN renal)	growth (CAKI-1 renal)	growth (CCRF-CEM leukemia)	growth (MOLT-4 leukemia)	growth (SR leukemia)	growth (RPMI-8226 leukemia)	growth (OVCAR-8 ovarian)	growth (OVCAR-5 ovarian)	growth (OVCAR-4 ovarian)	growth (SK-OV-3 ovarian)	growth (OVCAR-3 ovarian)	growth (HS 578T breast)	growth (NCI/ADR-RES ovarian)	growth (IGROV1 ovarian)	growth (A498 renal)
O=c1[nH]c(CCl)nc2c1cnn2-c1ccccc1	-89.8% (active)	100%	99.8%	-20.9% (active)	154%	96.7%	97.6%	101%	104%	87.1%	82.5%	104%	114%	111%	122%	100%	111%	106%	–	–
O=C(Nc1cc(Cl)cc(Cl)c1)Nc1nc2ccc([N+](=O)[O-])cc2s1	-22.2% (active)	6.9% (active)	2.15% (active)	6.95% (active)	-1.5% (active)	3.76% (active)	6.87% (active)	10.3%	2.31% (active)	-0.61% (active)	-23.8% (active)	8.77% (active)	24%	10%	-2.86% (active)	13.8%	-6.91% (active)	2.26% (active)	21.1%	–
CCOC(=O)C1=C(C)N=C2Sc3ccccc3N2C1c1ccccc1 (configuration not stated)	89.7%	67.6%	93.4%	64.7%	110%	88%	65.6%	86.2%	87.2%	83.8%	73.4%	96.6%	102%	91.9%	125%	–	93.5%	82.3%	77.3%	–
CNC(=O)c1c(NC(=O)c2ccc(F)cc2F)sc2c1CCC(=O)C2	-4.48% (active)	14.5%	17.5%	-94% (active)	38.7%	1.41% (active)	-3.18% (active)	4.01% (active)	2.03% (active)	1.58% (active)	–	13.9%	0.937% (active)	-40.6% (active)	-4.66% (active)	0.976% (active)	24.5%	5.72% (active)	22.8%	–
CCOC(=O)c1c(NCC(=O)Nc2ccc(Br)cc2)sc2c1CCCC2	68.7%	76%	18.2%	54.3%	81.4%	14.8%	27%	18.2%	16.8%	43.8%	–	36.5%	–	35.5%	66.9%	10.3%	57.5%	25.2%	–	–
NS(=O)(=O)c1ccc(Nc2nc(N/N=C/c3ccc(F)cc3)nc(Nc3ccccc3)n2)cc1	-9.45% (active)	62.7%	50.3%	66.2%	1.71% (active)	80.8%	56.8%	20%	21.8%	57.7%	50.6%	29.4%	75.3%	55.5%	–	30.4%	40.6%	95.6%	43.5%	–
Cc1ccc(Nc2ncnc3c2c(C)nn3-c2ccc([N+](=O)[O-])cc2)cc1	107%	67.8%	90%	91.3%	97.9%	62.8%	63.6%	79.8%	87.3%	68.6%	–	72.6%	101%	46%	71.7%	–	68.6%	80.4%	84.1%	–
CN(C)c1ncc(/C=C2\SC(=S)N(Cc3ccccc3Cl)C2=O)s1	86%	81.7%	68.7%	47.7%	96.7%	76.2%	79.1%	77.3%	82%	87.8%	–	95.8%	87.9%	2.09% (active)	107%	26.8%	101%	90.8%	70.8%	–
CCCCCCNC(=O)Oc1ccc(/C(=C(/C)c2ccc(Cl)cc2)c2ccc(OCCN3CCCC3)cc2)cc1	78%	53.4%	50.4%	18.1%	86%	37.5%	55.3%	4.42% (active)	–	–	-35.8% (active)	56.8%	67.8%	54.6%	78.8%	23.4%	61.1%	–	32.6%	–
COc1cc(O)c2c(c1)[C@H]1O[C@@H]1C[C@H](O)[C@H](O)C(=O)/C=C\C[C@H](C)OC2=O	20.1%	51.8%	53.5%	20.4%	48.6%	45.4%	–	22.2%	33.6%	22.3%	24.5%	59.3%	61.5%	27%	80.2%	32.1%	76.6%	78.7%	39%	58.9%
CCN1C/C(=N\S(=O)(=O)c2ccccc2)N(CC)C1=S	104%	99%	98.1%	89.9%	100%	102%	95.3%	–	101%	101%	–	99.7%	103%	106%	118%	119%	105%	99.8%	107%	–
CCOC(=O)C1=C(C)Nc2nnc(Nc3ccccc3)n2C1c1ccccc1 (configuration not stated)	99.7%	69%	30.5%	69.5%	81.8%	14.7%	69%	69.5%	–	–	77%	72.5%	91.2%	34.6%	94.6%	–	75.8%	70.8%	62.8%	–
C/C=C/[C@@H]1C=C[C@@H]2C[C@H](C)CC[C@H]2[C@]1(C)/C(O)=C1/C(=O)[C@H](CO)N(C)C1=O	79.2%	55.6%	45.8%	56.2%	67.7%	73.7%	–	40.4%	60.6%	59.2%	36.5%	43.4%	118%	70.5%	75%	49.1%	67.9%	6.87% (active)	57.3%	43.5%
COc1c([C@@H](CC(C)C)OC(C)=O)ccc2c1C(=O)OCc1cc(C)cc(O)c1O2	22.2%	37.6%	27.8%	32.3%	33.6%	16.1%	–	31.4%	21.3%	19.1%	27.6%	21.2%	69.4%	25.9%	24.3%	43%	45.9%	12.6%	44%	61.5%
Cc1nn(-c2ccccc2)c2nc(CCl)[nH]c(=O)c12	105%	99.2%	95.7%	-86.3% (active)	63.3%	90.3%	99.6%	–	79.6%	39.8%	–	102%	112%	110%	122%	90.9%	120%	105%	97.4%	–
CCNC(=O)Oc1ccc(/C(=C(/C)c2ccc(Cl)cc2)c2ccc(OCCN3CCCC3)cc2)cc1	104%	80.2%	75.4%	65.8%	97.6%	95%	85.7%	–	58.6%	23.2%	–	87.7%	90.5%	88.6%	106%	99.8%	92.8%	–	78.1%	–
Cc1cc(NS(=O)(=O)c2ccc(-c3cnc(C4CC4)o3)cc2)ccc1I	63.3%	42.6%	43.5%	48.7%	75.6%	45.1%	39.3%	19.1%	40.8%	32.9%	–	46.4%	54.6%	59.9%	66.2%	8.32% (active)	40%	14.3%	36.7%	–
Cc1cc(F)cc(NS(=O)(=O)c2ccc(-c3cnc(C4CC4)o3)cc2)c1	67%	34.3%	44.8%	43.2%	53.5%	44.4%	39.9%	20.8%	26.1%	27.5%	–	35.8%	43%	49.6%	58.2%	-10.1% (active)	34.1%	6.6% (active)	32.4%	–
